The first experiment has as its target 10 kDa heat shock protein, mitochondrial (UniProt P61604). As to the kind of experiment: cross-link between two proteins; cross-linking mass spectrometry.
Sequence of Calnexin (P27824 whole entry): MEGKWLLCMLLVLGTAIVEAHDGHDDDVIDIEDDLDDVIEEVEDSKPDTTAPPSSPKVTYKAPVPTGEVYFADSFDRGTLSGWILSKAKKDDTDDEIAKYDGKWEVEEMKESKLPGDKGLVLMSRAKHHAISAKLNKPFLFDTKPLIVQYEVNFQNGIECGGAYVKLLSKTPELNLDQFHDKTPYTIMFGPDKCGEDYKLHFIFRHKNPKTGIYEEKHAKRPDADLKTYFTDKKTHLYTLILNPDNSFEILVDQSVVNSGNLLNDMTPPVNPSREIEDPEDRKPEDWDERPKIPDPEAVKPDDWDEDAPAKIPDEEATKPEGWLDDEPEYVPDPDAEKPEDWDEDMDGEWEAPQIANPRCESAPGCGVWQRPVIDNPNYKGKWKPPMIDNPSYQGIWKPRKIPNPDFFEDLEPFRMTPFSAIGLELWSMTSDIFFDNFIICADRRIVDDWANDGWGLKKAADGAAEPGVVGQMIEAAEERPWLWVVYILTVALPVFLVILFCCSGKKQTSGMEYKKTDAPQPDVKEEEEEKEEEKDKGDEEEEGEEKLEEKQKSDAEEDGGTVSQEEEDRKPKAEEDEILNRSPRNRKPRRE
Sequence of Trifunctional enzyme subunit alpha, mitochondrial (P40939 whole entry): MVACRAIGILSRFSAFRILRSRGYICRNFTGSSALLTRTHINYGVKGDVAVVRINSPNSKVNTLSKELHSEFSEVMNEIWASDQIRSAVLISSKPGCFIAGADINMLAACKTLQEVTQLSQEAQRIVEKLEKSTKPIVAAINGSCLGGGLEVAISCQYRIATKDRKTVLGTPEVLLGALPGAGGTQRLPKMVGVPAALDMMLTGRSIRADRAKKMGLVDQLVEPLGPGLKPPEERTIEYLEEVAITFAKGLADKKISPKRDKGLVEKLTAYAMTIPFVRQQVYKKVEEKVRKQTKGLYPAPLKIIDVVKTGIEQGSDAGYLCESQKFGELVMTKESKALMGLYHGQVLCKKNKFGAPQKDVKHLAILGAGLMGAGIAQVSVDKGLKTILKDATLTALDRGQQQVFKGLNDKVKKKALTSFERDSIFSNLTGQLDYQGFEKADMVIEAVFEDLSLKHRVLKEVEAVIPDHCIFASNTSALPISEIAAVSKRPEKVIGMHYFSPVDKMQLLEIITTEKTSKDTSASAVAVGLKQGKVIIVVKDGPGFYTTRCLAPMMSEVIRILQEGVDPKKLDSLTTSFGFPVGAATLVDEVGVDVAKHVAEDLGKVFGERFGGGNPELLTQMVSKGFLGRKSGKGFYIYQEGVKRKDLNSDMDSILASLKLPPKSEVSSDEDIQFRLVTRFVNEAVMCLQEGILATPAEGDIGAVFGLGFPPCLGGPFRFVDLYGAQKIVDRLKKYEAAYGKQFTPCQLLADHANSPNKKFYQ
Sequence of 10 kDa heat shock protein, mitochondrial (P61604 whole entry): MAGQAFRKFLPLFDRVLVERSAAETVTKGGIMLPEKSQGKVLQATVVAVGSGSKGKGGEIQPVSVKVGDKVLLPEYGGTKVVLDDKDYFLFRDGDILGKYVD
Sequence of Cytochrome c, P99999 (P99999 whole entry): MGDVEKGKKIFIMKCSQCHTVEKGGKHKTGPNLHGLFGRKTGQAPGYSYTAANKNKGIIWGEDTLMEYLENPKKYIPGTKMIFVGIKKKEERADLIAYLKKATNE
Sequence of Mitochondrial import inner membrane translocase subunit TIM50, Q3ZCQ8 (Q3ZCQ8 whole entry): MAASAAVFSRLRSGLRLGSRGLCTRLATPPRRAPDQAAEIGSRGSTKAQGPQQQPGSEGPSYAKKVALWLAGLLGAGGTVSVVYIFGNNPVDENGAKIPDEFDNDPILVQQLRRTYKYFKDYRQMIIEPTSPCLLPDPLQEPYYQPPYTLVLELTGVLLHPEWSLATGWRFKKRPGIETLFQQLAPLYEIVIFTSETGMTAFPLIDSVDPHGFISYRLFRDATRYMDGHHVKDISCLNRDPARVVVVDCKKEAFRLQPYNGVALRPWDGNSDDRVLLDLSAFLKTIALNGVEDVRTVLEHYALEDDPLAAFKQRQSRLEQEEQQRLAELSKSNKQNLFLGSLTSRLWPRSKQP
For “NADPH:adrenodoxin oxidoreductase, mitochondrial, P22570”, the “listed as a hit” value is listed as “yes”.
Same read-out and setting: for “Aspartate aminotransferase, mitochondrial, P00505” the value was “yes”; for “Stress-70 protein, mitochondrial, P38646”, “yes”.
The same measure, in the same setting: for “ATP synthase F(1) complex subunit alpha, mitochondrial, P25705” the value was “yes”.

The target in another experiment is Malate dehydrogenase, mitochondrial (UniProt P40926). Described as above.
Take ADP/ATP translocase 2, P05141: the “listed as a hit” value is “yes”.
Same read-out and setting: for “NADPH:adrenodoxin oxidoreductase, mitochondrial, P22570” the value was “yes”; for “Aspartate aminotransferase, mitochondrial, P00505”, “yes”; for “Stress-70 protein, mitochondrial, P38646”, “yes”.
Still for that read-out and setting: the value for “ATP synthase F(1) complex subunit alpha, mitochondrial, P25705” was “yes”; that for “Pyruvate dehydrogenase E1 component subunit alpha, somatic form, mitochondrial, P08559” was “yes”; that for Citrate synthase, mitochondrial, O75390 was “yes”.

A further experiment concerns the target Trifunctional enzyme subunit alpha, mitochondrial (UniProt P40939). The experiment is described as above.
As to ADP/ATP translocase 2, P05141, the “listed as a hit” value is “yes”.
As for “ATP synthase F(0) complex subunit g, mitochondrial, O75964”, the “listed as a hit” value is recorded as “yes”.
The same measure, in the same setting: for “ATP synthase F(1) complex subunit alpha, mitochondrial, P25705” the value was “yes”.

Another experiment has as its target Calnexin (UniProt P27824). Put plainly: cross-link between two proteins; affinity purification or IP with mass spectrometry; cross-linking mass spectrometry.
In the case of “Dolichol-phosphate mannosyltransferase subunit 1, O60762”, the “listed as a hit” value was “yes”.
Regarding “Dolichyl-diphosphooligosaccharide--protein glycosyltransferase subunit 1, P04843”, the “listed as a hit” value is recorded as “yes”.
With “Dolichyl-diphosphooligosaccharide--protein glycosyltransferase subunit 2, P04844”, the “listed as a hit” value is reported as “yes”.

The target in another experiment is Cytochrome c oxidase assembly factor 7 (UniProt Q96BR5). Described as above.
On to “Dynamin-like GTPase OPA1, mitochondrial, O60313”, for which the “listed as a hit” value was “yes”.
On the same count and under the same terms, for Cytochrome c, P99999 the value was “yes”; for “Tetratricopeptide repeat protein 19, mitochondrial, Q6DKK2”, “yes”.
“Cytochrome c oxidase assembly factor SCO2, O43819”: the “listed as a hit” value is reported as “yes”.
On the same count and under the same terms, the value for “Cytochrome c oxidase copper chaperone, Q14061” was “yes”; that for “Myristoylated alanine-rich C-kinase substrate, P29966” was “yes”; that for “Cytochrome c oxidase assembly factor 6 homolog, Q5JTJ3” was “yes”.
Still for that read-out and setting: the value for “Mitochondrial import inner membrane translocase subunit TIM50, Q3ZCQ8” was “yes”.

Values taken from article PMC11024108.
